# This is one part of a sample in which hits are shown more often than they occur.
# CtBP-E1A blk – blocks the CtBP interaction with E1A; AlphaScreen GST-E1A/His-CtBP binding, 1536-well; active compounds read low; activity change, % (no concentration beside the values); 340,000 compounds, 0.49% hits; in the data active = activity change below about -65%; inconclusive = mostly about -30% to -63%
#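 GST-E1A and His-tagged CtBP (125 nM each as 5X stock) were preincubated with pin-transferred compound for 2 h at 37 °C in the dark, then glutathione donor and nickel acceptor beads were added for 1 h before AlphaScreen reading.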
# KDM4E inh – blocks human JMJD2E demethylase activity. B2RXH2. JMJD2E catalytic domain, FDH-coupled NADH fluorescence (FDH is formaldehyde dehydrogenase). Potency, µM (doses to about 57.1 µM), without a hit: at the top dose activity change, negative = inhibition, most hits filed as inhibitors. 230,000 compounds, 1.6% hits. AID 2147; active = well fitted inhibition curve with a large enough effect, not every such curve was filed as active; inconclusive = small, poorly fitted or top-dose-only effect, or another doubt; inactive = no such curve, though single readings can be large or run the other way;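 note: potency is the fitted concentration of half-maximal effect; 0% = wells with enzyme and -100% = buffer wells without enzyme; nearly all actives have a fitted effect of over 50% in size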
# Six1-Eya2 inh – blocks human Six1 binding to Eya2. Q15475+O00167. AlphaScreen GST-Six1/His-Eya2 binding, biochemical; active compounds read low. activity change, % (test concentration not listed). 360,000 compounds, 0.56% hits; in the data active = activity change below about -65%; inconclusive = mostly about -30% to -63%
# Target sequence (O00167 whole entry, looked up): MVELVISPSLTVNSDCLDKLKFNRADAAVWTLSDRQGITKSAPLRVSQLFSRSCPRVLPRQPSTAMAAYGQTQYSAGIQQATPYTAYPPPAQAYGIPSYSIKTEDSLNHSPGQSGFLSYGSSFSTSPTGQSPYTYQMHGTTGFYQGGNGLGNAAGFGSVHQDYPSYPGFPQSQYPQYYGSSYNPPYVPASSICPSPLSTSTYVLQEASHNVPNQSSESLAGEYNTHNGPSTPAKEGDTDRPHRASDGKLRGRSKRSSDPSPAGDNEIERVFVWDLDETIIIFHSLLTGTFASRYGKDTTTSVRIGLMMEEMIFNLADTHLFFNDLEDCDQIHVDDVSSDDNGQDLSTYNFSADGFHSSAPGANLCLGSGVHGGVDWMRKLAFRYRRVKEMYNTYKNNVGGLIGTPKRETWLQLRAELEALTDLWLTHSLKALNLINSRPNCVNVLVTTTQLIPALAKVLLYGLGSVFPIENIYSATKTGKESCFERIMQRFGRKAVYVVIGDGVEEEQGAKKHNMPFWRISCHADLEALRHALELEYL
# Target sequence (Q15475 whole entry, looked up): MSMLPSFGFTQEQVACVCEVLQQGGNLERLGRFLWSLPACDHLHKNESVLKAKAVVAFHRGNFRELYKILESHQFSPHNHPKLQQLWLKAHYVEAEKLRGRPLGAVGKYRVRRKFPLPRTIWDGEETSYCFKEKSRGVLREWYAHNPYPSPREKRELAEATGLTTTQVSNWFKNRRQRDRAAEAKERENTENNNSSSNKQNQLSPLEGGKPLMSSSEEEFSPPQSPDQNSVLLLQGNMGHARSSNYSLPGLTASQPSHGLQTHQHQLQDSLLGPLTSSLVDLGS
#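 AlphaScreen luminescence read after one hour at 37 °C in darkness. Pin-transferred compounds met GST-Six1 and His-Eya2 protein (5X stock 250 nM/500 nM) plus glutathione donor and Ni-chelate acceptor beads (5X, 50 ug/mL).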
# Anesthetic bind – candidate novel general anesthetic via apoferritin binding; AID 485281; Potency, µM (highest dose often 77.5 µM), for the others: top-dose activity change, negative = displacement, most hits filed as inhibitors; 350,000 compounds, 0.074% hits; apoferritin/1-aminoanthracene competitive binding, fluorescence; note: potency is the fitted concentration of half-maximal effect; nearly all actives have a fitted effect of over 20% in size
#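 Apoferritin-based anesthetic binding model; compound displacement of fluorescent 1-AMA measured as endpoint fluorescence after 10 minutes at room temperature, scaled to free-ligand and complex controls.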
# Eya2 phos inh – blocks the phosphatase activity of human Eya2; O00167; recombinant Eya2, OMFP fluorescence dephosphorylation (OMFP is methylfluorescein phosphate); Potency, µM (doses to about 76.9 µM), for the others: at the highest dose activity, negative = inhibition, hits mostly inhibitors; 330,000 compounds, 0.006% hits; AID 488837; note: potency is the fitted concentration of half-maximal effect
#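 Eya2 (0.2 uM) preincubated 10 min at ambient with compound, then OMFP substrate added at 50 uM; 10 min reaction in 50 mM HEPES pH 7.5, 50 mM NaCl, 5 uM MgCl2, 0.05% BSA, 1 mM DTT. Fluorescence read at Ex 485/Em 525 nm.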
# GALK inhibitor – inhibitors of human galactokinase; Purified GALK, Kinase-Glo residual ATP luminescence; Potency, µM (highest dose often 57.5 µM), for the others: top-dose activity change, negative = inhibition, usual class: inhibitors; 270,000 compounds, 0.007% hits; AID 1868; note: potency is the fitted concentration of half-maximal effect
#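 5 nM enzyme, 35 uM ATP, 100 uM galactose, 20 mM HEPES pH8.0, 5 mM MgCl2; 1 h RT; residual ATP by Kinase-Glo Plus luminescence, qHTS format.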
# The depositor's hits bear a star; ? = inconclusive; . = no result shown; ! = not confirmed by another sample; [ ] = another dose, or the depositor's remark. Unless noted, calls come from the whole dose curve; as a rule, active = well fitted curve in the direction sought with a large enough effect; inconclusive = small, poorly fitted or top-dose-only effect, or another doubt; inactive = no such curve, though single readings can be large; an effect the other way counts as inactive or inconclusive. Unless noted, % is set by controls: 0 for no effect and ±100 for the full control effect.
SMILES,CtBP-E1A blk,KDM4E inh,Six1-Eya2 inh,Anesthetic bind,Eya2 phos inh,GALK inhibitor
Cc1cc([N+](=O)[O-])nn1CC(=O)N/N=C/c1ccccc1F,-3.9,-4.1%,-3.1,-8.1%,-10.7%,6.1%
Cc1cccc(OCC(=O)Nc2nonc2-c2ccc(Br)cc2)c1C,.,.,.,0.9%,.,.
O=C1C(=Cc2ccco2)CCC1=Cc1ccco1,-0.8,.,-83.0*,.,.,.
O=C1CC(c2ccco2)CC(O)=C1C=NCCN1CCNCC1 (stereo not given),0.8,?,0.0,2.4%,3.0%,-1.4%
CCC(=Nc1ccc(N)cc1)C1=C(O)C(C(=O)OC)C(C)(C)CC1=O (stereo not given),7.1,8.91µM*,-20.2,218.3%,-3.0%,-5.6%
CC(C)Oc1ccc(C(=O)N(Cc2ccc(N(C)C)cc2)Cc2ccco2)cc1,.,.,.,76.6%,.,.
CC(C)CC(N)c1csc(Nc2ccccn2)n1 (stereo not given),-89.2*,.,-83.3*,.,.,.
Cc1cccc(C)c1-n1cccc1/C=C1/C(=N)N2C(=NC1=O)SN=C2S(C)(=O)=O,0.0,-11.3%,-1.2,?,5.3%,-12.9%
O=C(NNC(=S)NC1CCCCC1)c1cccs1,-20.3,-3.8%,9.3,-13.7%,-3.1%,-1.5%
Brc1ccc(N/N=C(/N=Nc2nn[nH]n2)c2ccccc2)cc1,.,25.1µM*,?,?,2.8%,0.4%
O=C(CSc1nc2ccccc2o1)N/N=C/c1ccc(O)c(O)c1,-19.9,11.2µM*,-24.5,-13.4%,?,3.7%
CC(C)n1c(=O)[nH][nH]c1=S,2.2,3.16µM*,0.0,-0.5%,-4.8%,0.6%
CCN(CC)S(=O)(=O)c1ccc2c(c1)c(=O)c(C(=O)N1CCN(c3ccc(F)cc3)CC1)cn2C,.,.,.,54.7%,.,.
CCCCC1=CC2=CC(=O)C(C)(OC(=O)CC)C(=O)C2=CN1Cc1ccco1 (stereo not given),3.5,22.4µM*!,-5.1,-10.8%,10.5%,0.9%
CCOCCCNC(=O)C1CCCN(c2ncnc3onc(C)c23)C1 (stereo not given),.,.,.,1.8%,.,.
O=C(NC(C(=O)N/N=C/c1cccc2ccccc12)c1n[nH]c(=O)c2ccccc12)c1ccccc1 (stereo not given),-14.7,4.6%,-14.1,-19.7%,-7.7%,-0.4%
COc1ccc(Nc2ncnc3onc(C)c23)cc1Cl,.,.,.,-3.9%,.,.
Cc1ccnc(Nc2nc(-c3c(C)nc4sccn34)cs2)c1,-78.3*,?,-68.1*,3.2%,-31.9%,-0.5%
CN(C)c1nc(-c2ccccn2)nnc1-c1ccccc1,-96.4*,?,-91.8*,-23.3%,-29.8%,1.2%
COc1ccc(/C=N/Nc2nncc3ccccc23)cc1,0.0,-10.6%,-13.6,-7.1%,-9.6%,12.2%
COc1cccc(CSc2nc(-c3ccccc3F)nc3c2Cc2c(CO)cnc(C)c2O3)c1,.,.,.,0.7%,.,.
CC(C)CC(N)c1csc(Nc2ccc(C(F)(F)F)cn2)n1 (stereo not given),?,.,-5.1,.,.,.
O=C(N/N=C/c1cc([N+](=O)[O-])ccc1O)c1c[nH]c2ccccc12,-78.0*,?,-85.9*,3.1%,-5.2%,.
Cc1cc(/C=C2/C(=N)N3C(=NC2=O)SN=C3S(C)(=O)=O)c(C)n1-c1ccc(F)cc1,.,31.6µM*,-5.7,-7.6%,0.7%,3.6%
O=C(CSc1ccc(-c2ccccn2)nn1)N1CCCC1,4.7,0.3%,-92.0*,-5.0%,-1.0%,-2.8%
SMILES,CtBP-E1A blk,KDM4E inh,Six1-Eya2 inh,Anesthetic bind,Eya2 phos inh,GALK inhibitor
CCCS(=O)(=O)c1nc(S(=O)(=O)c2ccc(C)cc2)c(NC)s1,.,.,.,5.3%,.,.
O=C(NN=Cc1cc([N+](=O)[O-])ccc1O)c1cccc2ccccc12,-3.4,.,-91.6*,.,.,.
Cc1ccc(NC(=O)CSc2nc3n[nH]c(C)c3c(=N)n2-c2ccccc2C)cc1C,.,.,.,-7.7%,.,.
Cc1nc2ccccc2n1CC(O)COCC1CC=CCC1 (stereo not given),-1.3,6.6%,8.5,-12.3%,5.6%,-1.3%
O=C(c1ccccc1)c1c2c(cc3sc4ccccc4[n+]13)-c1cccc3cccc-2c13,0.0,15.8µM*,-6.5,-0.3%,5.0%,0.9%
O=C(NCc1ccc2c(c1)OCO2)c1ccc2c(c1)N(Cc1c(F)cccc1Cl)C(=O)c1ccccc1S2,.,.,.,-11.1%,.,.
COc1ccc(C(=O)N/N=C/c2cccnc2)cc1,2.0,.,5.2,8.8%,0.9%,-0.7%
CCOC(=O)c1c(-c2cccs2)csc1NC(C)=O,0.7,8.3%,11.1,-5.8%,-6.2%,-0.1%
Cc1[nH]n(-c2ccccc2)c(=S)c1C=Nc1cccc([N+](=O)[O-])c1,0.5,5.62µM*,1.1,?,16.4%,0.0%
COc1cccc2c(SCC(=O)N/N=C/c3ccccc3)cc(C)nc12,-2.4,-9.5%,-7.1,-19.0%,-4.7%,-0.2%
CCn1c2ccccc2c2cc(CN3CCN(Cc4cc(OC)ccc4O)CC3)ccc21,?,17.8µM*,?,12.3%,11.7%,-2.7%
C/C(=N\NC(=O)c1ccc(NS(=O)(=O)c2cccs2)cc1)c1ccc(O)cc1O,?,12.6µM*,?,6.5%,14.4%,-1.3%
CC(C)Cc1nc2ccccc2[nH]1,3.0,-0.8%,-10.1,-3.2%,?,3.8%
C#CCCCO/N=C1/C[C@@H](O)[C@@H](O)[C@@H]2[C@@H]3C(=O)N(Cc4ccc5c(c4)OCO5)C(=O)[C@H]3CC[C@@H]12,.,.,.,-1.5%[15.3 µM],.,.
O=c1c(-c2ccccc2)c1-c1ccccc1,.,-0.4%,.,-3.2%,4.2%,-2.4%
Cc1cc(O)ccc1Nc1nc(-c2sc(N)nc2C)cs1,-66.7*,?,?,-12.2%,5.1%,0.7%
CCNS(=O)(=O)c1ccc(NC(=S)NCc2ccco2)cc1,-4.1,?,-7.6,-5.7%,1.3%,0.9%
COC1OC2COC(c3ccccc3)OC2C(O)C1O (stereo not given),.,3.4%,.,.,.,.
NNc1nncc2ccccc12,.,20µM*,.,-8.2%,-8.4%,.
CCC1(c2ccccc2)NC(=O)N(CC(=O)Nc2ccccc2N2CCCC2)C1=O (stereo not given),-68.0*,.,0.0,.,-1.5%,.

# Screens deposited in PubChem by National Center for Advancing Translational Sciences (NCATS).
